The campaign covered roughly 1,200 compounds. About 290 (24%) were called active. Roughly 3% stayed inconclusive and do not appear here. These entries were drawn from the full list. Results with a measured potency or affinity are listed apart. A number with no mark means an inactive call.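 How the source made its calls: active means compounds lowering cell viability signal with fitted half-maximal concentration at most ten times their highest tested concentration; inconclusive means flat fit with 30 to 70% signal loss, or poor fit; inactive means the rest.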
assay: HEK293T cell viability reduction, dose response, cytotoxicity control for LMP1 NF-kB inhibitor project, CellTiter-Glo luminescence, cherry-picks (AID 504861); settings: CellTiter-Glo ATP luminescence, 48 h; series mostly up to 26 µM; activity change, negative = cytotoxicity: at the top concentration

SMILES	activity change, negative = cytotoxicity [%]
O=S(=O)(N/N=C/c1ccccc1F)c1ccccc1	10.4
Cc1cc(N2CCOCC2)c2c(N)c(Br)cc(C)c2n1	-2.56
C=CCn1c(=O)/c(=C/c2ccc(Cl)cc2)s/c1=C(\C#N)c1nnc2n1CCCCC2	4.2
NC(=O)CC(NC(=O)c1ccccc1)c1ccc(NC2CCN(Cc3ccccc3)CC2)c([N+](=O)[O-])c1 (stereo not drawn)	-1.78
C=CCN1CCN(C(CC(C)C)c2nnnn2CCOC)CC1 (stereo not drawn)	10.7
O=C(CCS(=O)(=O)c1ccccc1)Nc1nccs1	4.41
CCC(C)(C)NC(=O)C(c1ccc(F)cc1)N(CCOC)C(=O)CCC(=O)Nc1nccs1 (stereo not drawn)	-8.1
CCC(=O)OC1c2ccccc2C(=O)N1Cc1ccccc1 (stereo not drawn)	3.57
COc1ccc(S(=O)(=O)N2CCN(CC(=O)Nc3cc(OC)cc(OC)c3)CC2)cc1	9.62
COC(=O)C1=C(C(=O)c2ccccc2)C(c2ccccc2)n2nnnc2N1 (stereo not drawn)	5.26
O=C(CN1C(=O)CCOc2ccccc21)Nc1ccc(Cl)c(S(=O)(=O)N2CCOCC2)c1	-1.24
CCCCCCCCOC(=O)/C=C/c1c(C)[nH]c(=O)[nH]c1=O	4.83
Cc1c(NC(=O)c2cc(-c3cccs3)nc3ccccc23)c(=O)n(-c2ccccc2)n1C	-9.52
Cn1cccc1/C=C1\CC(C(C)(C)C)C/C(=C\c2cccn2C)C1=O (stereo not drawn)	5.18
O=C(c1ccc(COc2ccccc2Cl)o1)N1CCCC1	3.19
COC(=O)CN(c1ccccc1F)S(=O)(=O)c1ccc(C)cc1	1.16
CCCCCCNC(=O)O[C@]12C[C@@H](C(=O)OC)[C@@H](C(=O)OC)C[C@@]1(O)CN(S(=O)(=O)c1ccc(C)cc1)C2	3.74
COc1ccc(-c2[nH]ncc2-c2ccc3c(c2)OCCO3)c(O)c1	5.3
N#CC1=C(N)OC2=C(C(=O)CCC2)C12C(=O)N1CCCc3cccc2c31 (stereo not drawn)	18.7
COC(CNC(=O)c1ccc(N2CCC3(CC2)OCCO3)c([N+](=O)[O-])c1)OC	21.8
COc1ccc(C)cc1S(=O)(=O)N(CC(=O)Nc1cc([N+](=O)[O-])ccc1C)c1ccc(C)c(C)c1	14.1
Cc1cc(C(=O)COC(=O)c2cccc(NS(C)(=O)=O)c2)c(C)n1CC1CCCO1 (stereo not drawn)	-1.07
O=C(O)c1cccc(NC(=O)c2cn(-c3ccccc3)nc2-c2ccc(F)cc2)c1	-2.08
Cc1ccc(C(=O)Nc2ncc3c(Cl)cccc3n2)cc1	-4.06
CCn1c(CCNC(=O)c2ccc(OC)cc2)nnc1SCc1ccc(Cl)cc1Cl	-1.26
CC(C)(C)c1ccc(-c2noc(CCC(N)=O)n2)cc1	4.9
CCOC(=O)c1cn2nc(N3CCCC3)ccc2n1	-3.72

SMILES	activity change, negative = cytotoxicity [%]
Cc1ccc(NC(=S)NCc2cccs2)cc1	6.68
O=C(Nc1cccc(Cl)c1)Nc1cccc(C(=O)O)c1	4.19
Cc1ccc(NC(=O)C(=O)Nc2ccccn2)cc1	-1.38
S=C(NN=C1C2CC3CC(C2)CC1C3)Nc1ccccc1	7.44
CNC1(C)[C@H]2CC[C@H](C2)C1(C)C (stereo partly drawn)	-0.979
CC(=O)c1cccc(NC(=O)Nc2ccc(C(=O)N3CCOCC3)cc2)c1	-7.4
CCCCCc1ccc(-c2ccc(/C=C/C(=O)O)cc2)nc1	-2.31
COc1ccc(-c2nc(C)ncc2-c2ccccc2)c(O)c1	-3.21
Cc1ccc(N(Cc2cc3ccccc3[nH]c2=O)C(=O)c2ccco2)c(C)c1	7.35
O=C(O)c1cccc(Nc2ccnc(Nc3cccc(C(=O)O)c3)n2)c1	-5.64
CCN(C(=O)CSc1nnc(Nc2cccc(C)c2C)s1)C1CCS(=O)(=O)C1 (stereo not drawn)	15.3
COc1ccc(-c2nc(CN3CCC(C(=O)N4CCOCC4)CC3)c(C)o2)cc1C	-0.49
Cc1cc(C)c2sc(NC(=O)C3CC3)nc2c1	4.24
CCOC(=O)Oc1c(OC)cc(C(=O)O[C@@H]2C[C@@H]3CN4CCc5c([nH]c6cc(OC)ccc56)[C@H]4C[C@@H]3[C@H](C(=O)OC)[C@H]2OC)cc1OC	-5.9
Nc1ccn([C@@H]2O[C@H](CO)[C@@H](O)[C@@H]2O)c(=O)n1	0.472
Cc1cc(N2CCCC2=O)cc(C)c1S(=O)(=O)Nc1c(C)nn(C)c1C	1.46
Cn1cccc1-c1cc(C(=O)N2CCc3c([nH]c4ccccc34)C2c2ccccn2)[nH]n1 (stereo not drawn)	-10.6
COc1ccc(-c2oc3ncnc(NCCN4CCOCC4)c3c2-c2ccc(OC)cc2)cc1	2.98
CSc1nc(C)nc2c1c(=O)n(C)c(=O)n2C	8.38
Cc1ccc(/C=C/c2nc3ccccc3s2)s1	-11.8
Cn1cc(CC(=O)NCCCN2CCCC2)c2ccccc21	3.13
CCc1cc(Cl)c(OC)c(C(=O)NC[C@@H]2CCCN2CC)c1O	-6.38
c1ccc2c3c([nH]c2c1)C(C1CCCCC1)N(Cc1ncc[nH]1)CC3 (stereo not drawn)	1.16
Cc1ccc(C(=O)Nc2sc(Cc3ccc4c(c3)OCO4)c(C)c2C(N)=O)cc1	6.6
O=C(Nc1ccc(N2CCOCC2)cc1)c1cnccn1	1.13
Cn1ncc(Cl)c1C(=O)NC1CCCC1	7.6

Source: PubChem BioAssay AID504861 (Broad Institute, 2011)
